This is a sample that favours compounds with a hit; in the whole collection about 1.2% have one here.
ASM inhibitor – inhibitors of human secretory acid sphingomyelinase. P17405. 340,000 compounds, 0.006% hits. AID 504937. placental ASM, HMU-PC fluorogenic substrate, 60 min. Potency, µM (doses to about 57.5 µM), for the others: at the top dose activity change, negative = inhibition, actives largely listed as inhibitors; note: potency is the fitted concentration of half-maximal effect
Target sequence (P17405 47-631 limits assumed): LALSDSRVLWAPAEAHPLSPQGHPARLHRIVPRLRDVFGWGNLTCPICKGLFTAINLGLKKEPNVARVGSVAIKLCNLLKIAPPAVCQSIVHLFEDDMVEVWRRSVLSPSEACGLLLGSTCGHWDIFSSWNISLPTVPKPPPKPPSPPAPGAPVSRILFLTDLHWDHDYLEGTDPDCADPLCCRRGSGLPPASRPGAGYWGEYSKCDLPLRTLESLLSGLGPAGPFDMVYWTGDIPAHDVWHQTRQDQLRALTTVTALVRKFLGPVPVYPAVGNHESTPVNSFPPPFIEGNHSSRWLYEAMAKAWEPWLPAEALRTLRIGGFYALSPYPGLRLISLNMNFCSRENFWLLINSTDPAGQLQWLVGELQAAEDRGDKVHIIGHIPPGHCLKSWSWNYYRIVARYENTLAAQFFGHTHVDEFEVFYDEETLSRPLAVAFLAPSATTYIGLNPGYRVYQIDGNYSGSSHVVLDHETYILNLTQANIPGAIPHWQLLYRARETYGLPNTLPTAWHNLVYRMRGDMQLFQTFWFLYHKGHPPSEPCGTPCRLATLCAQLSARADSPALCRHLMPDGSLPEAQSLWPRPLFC
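Steps: dispense placental human ASM, pin compound, wait 10 min at room temperature, add HMU-PC0 substrate at 9 uM final, incubate 60 min at 37 °C, add stop solution raising pH to 10, read fluorescence.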
IDH1 R132H inh – blocks human mutant IDH1 R132H enzyme. IDH1-R132H enzyme, NADPH consumption, diaphorase/resazurin fluorescence. AID 602179. Potency, µM (doses to about 76.6 µM), inactives show at the highest dose activity change, negative = inhibition, most hits filed as inhibitors. 390,000 compounds, 0.093% hits; note: potency is the fitted concentration of half-maximal effect; % is set by controls: 0 for no effect and ±100 for the full control effect; nearly all actives have a fitted effect of over 65% in size
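IDH1-R132H (0.5 ug/mL dispensed) in pH 7.5 Tris buffer was preincubated 30 min with compound, then given a substrate mix of 0.016 mM NADPH and 2 mM alpha-KG for 80 min at room temperature; remaining NADPH was read by diaphorase/resazurin fluorescence.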
KCNH2 3.1 inh – inhibitors of human KCNH2 3.1 potassium channel isoform; U2OS KCNH2 3.1, thallium flux FluxOr; stronger effect = lower value; activity change, % (tested at about 1.8 µM); 340,000 compounds, 0.95% hits;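 active = maximum activity change below -70%; inconclusive = maximum activity change from -70% to -50%; inactive = maximum activity change above -50%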;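 note: thallium influx rate constant from kinetic fluorescence after stimulation buffer; % is set by controls: 0 for no effect and ±100 for the full control effect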
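Normalized rate constant (relative to positive and negative DMSO controls) derived from a 2 min kinetic fluorescence read after stimulation; U2OS cells expressing the 3.1 isoform via virus at 1.77 x 10^8 /mL.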
Anesthetic bind – binds horse apoferritin like a general anesthetic; apoferritin/1-aminoanthracene competitive binding, fluorescence; AID 485281; P02791; Potency, µM (doses to about 77.5 µM), for inactives: at the top dose activity change, negative = displacement, hits mostly inhibitors; 350,000 compounds, 0.074% hits; note: potency is the fitted concentration of half-maximal effect; % is set by controls: 0 for no effect and ±100 for the full control effect; nearly all actives have a fitted effect of over 20% in size
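Horse-spleen apoferritin (10 uM) was mixed with 50% saturated 1-aminoanthracene in PBS, exposed to compounds for 10 min at room temperature, and read for fluorescence (ex 380 nm, em 535 nm). Competitive displacement was fitted with a four-parameter Hill equation.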
KCNH2 WT inh – blocks the wildtype human KCNH2 potassium channel. Q12809. AID 720551. U2OS, BacMam KCNH2, thallium flux FluxOr; stronger effect = lower value. activity change, % at 1.84 µM. 340,000 compounds, 0.37% hits;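 active = maximum activity change below -70%; inconclusive = maximum activity change between -70% and -50%; inactive = maximum activity change above -50%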; note: % is set by controls: 0 for no effect and ±100 for the full control effect
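U2OS cells were transduced with wild-type KCNH2 virus (2.03 x 10^8 / mL) for 4 h at room temperature, then cultured overnight at 37 C. Thallium flux was read with FluxOr dye. Rate constants were normalized to DMSO controls.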
* = called active by the depositor; i = inactive; ? = inconclusive; · = no result shown; [ ] = dose if it differs, or a comment. Unless noted, calls come from the whole dose curve; as a rule, active = well fitted inhibition curve with a large enough effect; inconclusive = small, poorly fitted or top-dose-only effect; inactive = no such curve, though single readings can be large or run the other way.

SMILES	ASM inhibitor	IDH1 R132H inh	KCNH2 3.1 inh	Anesthetic bind	KCNH2 WT inh
CC1CN(CC(O)COc2ccc(C(C)C)cc2)CC(C)O1 (centres undefined)	1%	7%	-2	6%	9
CN(Cc1ccccc1O)CC1CCCN(CCc2ccc(Cl)cc2)C1 (centres undefined)	-3%	3%	-86*	-8%	1
Cc1ccccc1CNC(=O)c1cccc(NC(=O)N2CCSc3ncccc32)c1	·	3%	·	-8%	·
O=C(NC1CC1)c1nc(Cn2cc([N+](=O)[O-])cn2)no1	1%	-7%	3	-3%	-73*
CCc1ccccc1NC(=O)CSc1nnc(COc2ccccc2Cl)o1	·	-1%	·	-2%	·
COc1ccc(NC(=O)NCCN2CCc3ccccc3C2)cc1	3%	0%	13	-2%	7
O=C(c1ccc2c(c1)OCCO2)C1CCN(C(=O)c2ccc(F)cc2)CC1	3%	3%	5	1%	-159*
Cc1ccc(CNC(=O)C2CCC(=O)N(CCc3cccc(F)c3)C2)cc1 (centres undefined)	0%	9%	-84*	-5%	-5
CCOc1ccc(S(=O)(=O)N(C)c2ccc(OCC(=O)N3CCOCC3)cc2)cc1	4%	-2%	3	-4%	0
Cc1cc2oc(C(=O)Nc3sc4c(c3C(=O)NCC3CCCO3)CCCC4)cc(=O)c2cc1C (centres undefined)	·	3%	·	-3%	·
O=C(NCCN1CCOCC1)c1cc(-c2ccccc2)on1	2%	-5%	6	5%	-2
Cn1cc(S(=O)(=O)NCCc2ccccc2)c(=O)n(C)c1=O	5%	6%	23	-14%	0
COc1ccc(/C=C(\NC(=O)c2ccc(C)cc2)C(=O)NCCCn2ccnc2)cc1	2%	-6%	-92*	-3%	?
CC(=O)OC1CC[C@]2(C)C(CC(OC(C)=O)[C@]3(C)C2CC[C@@]2(C)C(c4ccoc4)OC(=O)C4O[C@]432)C1(C)C (some centres undefined)	·	·	·	-1%	·
COc1ccc(C2C(=O)N(C3CCCCCC3)CC(=O)N2Cc2ccc(C)cc2)cc1 (centres undefined)	·	-9%	·	89%	·
CN(CC(=O)O/N=C(\N)c1cccc([N+](=O)[O-])c1)S(=O)(=O)c1ccccc1	-1%	2%	-8	28µM*	-6
O=C(c1ccc2c(c1)OCO2)N1CCCN(C(=O)c2ccc3c(c2)OCO3)CC1	6%	1%	4	-8%	4
Cc1cc(C)cc(NC(=O)CNC(c2ccccc2)c2ccccc2)c1	-3%	0%	-7	-12%	-70*
CC(C)Cn1c(N)c(C(=O)CSc2nc3ccccc3n2C)c(=O)n(C)c1=O	-2%	-5%	-15	-7%	22
CCOC(=O)C1(CCCc2ccccc2)CCN(CCCn2cccn2)CC1	0%	-5%	-111*	-13%	-131*
N=C1N(c2ccccc2)C(=S)C(=Nc2ccccc2)N1c1ccccc1	-3%	2%	-18	·	-71*
CCc1ccc(Oc2c(C(F)(F)F)oc3c(CN4CCCC(C)C4)c(O)ccc3c2=O)cc1 (centres undefined)	·	0%	·	5%	·
O=C(COC(=O)c1cncc(Br)c1)Nc1nnc(-c2ccccc2)o1	1%	-3%	17	·	-72*
CN(CC(=O)Nc1ccc(N2CCOCC2)cc1)C(=O)C12CC3CC(CC(C3)C1)C2	7%	10%	-73*	·	1
CSCC[C@H](NC(=O)[C@H](Cc1ccccc1)NC(=O)[C@H](Cc1cnc[nH]1)NC(=O)CNC(=O)[C@@H](NC(=O)[C@H](C)NC(=O)[C@H](Cc1c[nH]c2ccccc12)NC(=O)[C@H](CC(C)C)NC(=O)[C@H](CC(N)=O)NC(=O)CN)[C@@H](C)O)C(N)=O	·	·	·	3%	·
SMILES	ASM inhibitor	IDH1 R132H inh	KCNH2 3.1 inh	Anesthetic bind	KCNH2 WT inh
OC(CN1CCN(Cc2ccccc2)CC1)c1ccccc1 (centres undefined)	0%	9%	6	1%	11
COc1cccc(NC(=O)c2ccc(S(=O)(=O)N3CCCC3)cc2)c1	-4%	14%	-16	-6%	13
CCn1c(=O)c2cc(C(=O)N(C)c3cc(Cl)c(OC)cc3OC)sc2c2ccccc21	·	4%	·	-18%	·
CCN(CC(=O)NC(C)C)C(=O)C(CCSC)NC(=O)c1cccc(C)c1 (centres undefined)	2%	8%	-201*	-12%	-155*
COc1cc(NC(=O)NCCn2nnc3cc(S(=O)(=O)N(C)C)ccc32)cc(OC)c1	·	0%	·	7%	·
CCOC(=O)C1(CCOc2ccccc2)CCN(Cc2ccc(C(=O)OC)cc2)CC1	3%	1%	-88*	-4%	8
CCOC(=O)CSc1nc(-c2ccc(C)cc2C)cc(-c2ccccc2)c1C#N	·	-4%	·	6%	·
CCC(CC)c1nn2c(=O)cc(COc3ccc(NC(=O)c4ccccc4Cl)cc3)nc2s1	·	3%	·	-8%	·
NC(C(=O)O)[C@H](O)C(=O)O (some centres undefined)	·	·	·	14%	·
COc1cc(C(=S)N2CCN(c3ccccc3Cl)CC2)cc(O)c1O	-11%	-3%	-75*	?	-174*
O=C(CCCCCBr)N1CCC(CC2CC(c3cccc(Br)c3)=NO2)(C(=O)NCC2CCCCC2)CC1 (centres undefined)	-7%	4%	-40	-5%	-8
O=C(CSc1nnc(-c2cccs2)n1-c1ccccc1)Nc1ccccc1	0%	-1%	-89*	-9%	-115*
CCN1CCN(c2cc(C)c3cc(NC(=S)N(C)Cc4ccccc4)ccc3n2)CC1	35%	0%	-70*	2%	-7
COc1ccc(CC2(CO)CCN(Cc3ccc(NC(C)=O)cc3)CC2)cc1	-3%	3%	-23	-8%	-2
COc1cc(N=c2ssnc2Cl)c(OC)cc1Cl	-1%	46µM*	4	?	11
Cc1ccc(C(=O)Oc2ccc(C(=O)COC(=O)C3CC(=O)N(Cc4ccco4)C3)cc2)cc1 (centres undefined)	-13%	1%	-87*	-13%	-1
Cc1ccc2c(c1)cc(CN(Cc1ccc3c(c1)OCO3)C(=O)c1cnccn1)c1nnnn12	-1%	14%	-96*	?	0
CC[C@H](C)[C@H](NC(=O)[C@H](CCC(=O)O)NC(=O)[C@H](CO)NC(=O)[C@@H](NC(=O)[C@H](C)N)C(C)C)C(=O)N[C@@H](CCC(N)=O)C(=O)N[C@@H](CC(C)C)C(=O)N[C@@H](CCSC)C(=O)N[C@@H](Cc1cnc[nH]1)C(=O)N[C@@H](CC(N)=O)C(=O)N[C@@H](CC(C)C)C(=O)NCC(=O)N[C@@H](CCCCN)C(=O)N[C@@H](Cc1cnc[nH]1)C(=O)N[C@@H](CC(C)C)C(=O)N[C@@H](C)C(=O)N[C@@H](CO)C(=O)N[C@H](C(=O)N[C@@H](CCC(=O)O)C(=O)N[C@@H](CCCNC(=N)N)C(=O)N[C@@H](CCSC)C(=O)N[C@@H](CCC(N)=O)C(=O)N[C@@H](Cc1c[nH]c2ccccc12)C(=O)N[C@@H](CC(C)C)C(=O)N[C@@H](CCCNC(=N)N)C(=O)N[C@@H](CCCCN)C(=O)N[C@@H](CCCCN)C(=O)N[C@@H](CC(C)C)C(=O)N[C@@H](CCC(N)=O)C(=O)N[C@@H](CC(=O)O)C(=O)N[C@H](C(=O)N[C@@H](Cc1cnc[nH]1)C(=O)N[C@@H](CC(N)=O)C(=O)N[C@@H](Cc1ccccc1)C(=O)O)C(C)C)C(C)C	·	·	·	-18%	·
CCN1/C(=C2\C(=O)N(c3ccccc3)N=C2C)C=Cc2cc(C)ccc21	0%	4%	-102*	-2%	0
O=[N+]([O-])c1ccc(Cc2ccc([N+](=O)[O-])cc2)cc1	-5%	4%	-10	·	0
COc1cccc(C(=O)Nc2c(C(=O)N3CCN(c4ccc(F)cc4)CC3)oc3ccccc23)c1	·	1%	·	-5%	·
COc1ccc2c(c1)OC[C@H]1[C@H]2N2C(=O)CN(Cc3ccc(F)cc3)C(=O)[C@@]2(C)[C@H]1c1ccccc1	-13%	-6%	-8	·	3
